This experiment addresses Estrogen receptor beta (Homo sapiens) (UniProt Q92731). Description: ERbeta ligand binders by competition, primary screen, cell-based, Cos7 ERbeta-GFP, flow cytometry (AID 1210).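 Also: 0% = DMSO vehicle wells and 100% = complete loss of labeled estradiol signal.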 As to conditions: fluorescent estrogen binding, stronger effect = higher value. A general note: Flow cytometry measures light scatter and fluorescence of single cells or particles in a stream.
[1] abbreviates: ligand binding inhibition, at 0.1 µM.

Activity calls are given as the source filed them.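 The calls were made as follows: active = blocks over 70% of labeled estradiol binding at 10 µM, or over a set limit at 100 nM; inactive = the rest.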

In general, inhibition refers to the change of the read-out against control, counted positive when it falls.

Sequence of Estrogen receptor beta (Homo sapiens) (Q92731 whole entry, looked up): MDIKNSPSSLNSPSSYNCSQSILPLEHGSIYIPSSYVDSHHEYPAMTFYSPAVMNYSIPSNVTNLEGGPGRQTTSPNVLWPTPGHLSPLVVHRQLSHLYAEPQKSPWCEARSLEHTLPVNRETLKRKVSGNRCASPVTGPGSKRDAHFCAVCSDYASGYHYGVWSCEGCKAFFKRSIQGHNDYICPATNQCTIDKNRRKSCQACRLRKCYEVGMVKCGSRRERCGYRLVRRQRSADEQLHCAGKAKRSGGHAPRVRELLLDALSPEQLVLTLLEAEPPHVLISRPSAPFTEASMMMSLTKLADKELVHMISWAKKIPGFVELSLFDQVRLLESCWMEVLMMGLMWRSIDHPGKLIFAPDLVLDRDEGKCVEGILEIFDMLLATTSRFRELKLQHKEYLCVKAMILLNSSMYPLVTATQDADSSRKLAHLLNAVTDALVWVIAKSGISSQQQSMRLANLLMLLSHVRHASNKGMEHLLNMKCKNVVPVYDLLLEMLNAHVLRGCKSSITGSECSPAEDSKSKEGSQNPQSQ

`O=C(NCCN1CCOCC1)c1cnn2c(-c3ccccc3)cc(-c3ccccc3)nc12`: the inhibition was 47% (inactive) (at 10 µM) and 21% under setting [1].
For `C1=C(N2CCOCC2)/C(=C/c2nc3ccccc3[nH]2)CC1`, the inhibition (at 10 µM) is 26% (inactive) and the inhibition under setting [1] worked out at 20%.
Regarding `CCSc1nnc(NC(=O)C2Cc3ccccc3CN2C(=O)c2ccco2)s1` (centres undefined), the inhibition (at 10 µM) is 45% (inactive) and the inhibition under setting [1] was 34%.
Regarding `O=C(Nc1nccs1)c1ccc2nccnc2c1`, the inhibition runs as follows: (at 10 µM) 36% (inactive); under setting [1], 25%.
Consider `CCOc1[nH]c(/N=C/c2ccco2)c(C#N)c1C#N`, for which the inhibition reads like this: (at 10 µM) 35% (inactive); under setting [1], 15%.
As for `O=C(c1cc2ncc(Br)cn2n1)N1CCOCC1`, the inhibition was 68% (inactive) (at 10 µM) and 41% under setting [1].
On to `CC12CCC(=O)N1C(C(=O)OCC(=O)Nc1sccc1C#N)CS2` (centres undefined), for which the inhibition (at 10 µM) is 37% (inactive) and the inhibition under setting [1] was 47%.
The matching figures for `C=C1C2C[C@H](O)C(C)(C)[C@@]2(O)[C@H](O)C[C@]23C[C@@](C)(O)[C@H](CC[C@H]12)[C@H]3O` (some centres undefined): 70% (inactive) and 1%.
As to `Cc1cc(-c2ccccc2)nc2cc(C(N)=O)nn12`, the inhibition by setting is: (at 10 µM) 49% (inactive); under setting [1], 14%.
Regarding `COc1cccc2cc3c(=O)n(-c4ccccc4)nc-3oc12`, the inhibition by setting is: (at 10 µM) 70% (inactive); under setting [1], 12%.
For the molecule `Cc1ccc2nc(/C(C#N)=C\c3ccc(N4CCCCC4)c([N+](=O)[O-])c3)[nH]c2c1`, the inhibition is 15% (inactive) (at 10 µM) and 6% under setting [1].
Consider `Cc1ccc(S(=O)(=O)Cc2ccc(C(=O)N3CCN(Cc4ccccc4)CC3)o2)cc1`, for which the inhibition by setting is: (at 10 µM) 37% (inactive); under setting [1], 18%.
On to `CCC(=O)Oc1ccc(C(CC)C(CC)c2ccc(OC(=O)CC)cc2)cc1` (centres undefined), for which the inhibition (at 10 µM) is 82% (active) and the inhibition under setting [1] stood at 83%.
With `Clc1ccc2c(c1)[C@H]1OCC[C@H]1[C@@H](c1ccco1)N2`, the inhibition is, setting by setting: (at 10 µM) 0% (inactive); under setting [1], 4%.
Consider `O=C(COC(=O)c1cccc(S(=O)(=O)N2CCc3ccccc3C2)c1)NCc1ccco1`, for which the inhibition is 29% (inactive) (at 10 µM) and 5% under setting [1].
As for `CC(=O)Nc1nonc1-c1nc2ccccc2n1N(C(C)=O)C(C)=O`, the inhibition is 35% (active) (at 10 µM) and 70% under setting [1].
For `O=C1C=CC(O)(c2cc(=O)c3c(O)cc(O)cc3o2)C=C1`, in that order: 29% (inactive) and 8%.
The matching figures for `c1ccc(OCc2nnc3sc(C4COc5ccccc5O4)nn23)cc1` (centres undefined): 29% (inactive) and 28%.
As for `Cc1ccc(OCCN2CCN(CC(O)Cn3c4ccccc4c4ccccc43)CC2)cc1` (centres undefined), the inhibition runs as follows: (at 10 µM) 62% (inactive); under setting [1], 31%.
For the molecule `COc1ccc(NC2=CC(c3cccc(OC)c3)N(c3ccc(OC)cc3)C2=O)cc1` (centres undefined), the inhibition (at 10 µM) was 33% (inactive) and the inhibition under setting [1] was 25%.
On to `C=CCSC1=N/C(=C\C=C\c2ccco2)C(=O)S1`, for which the inhibition was 24% (inactive) (at 10 µM) and 1% under setting [1].
`CC(=O)N1c2ccc(Cl)cc2C2C=CCC2C1c1cccc2ccccc12` (centres undefined): the inhibition was 51% (inactive) (at 10 µM) and 6% under setting [1].
For the molecule `CC(C)c1ccc2c(c1)[C@H]1OCC[C@H]1[C@@H](c1cccs1)N2`, the inhibition by setting is: (at 10 µM) 0% (inactive); under setting [1], 36%.
`Cc1cc(C)nc(NC(=O)CSc2nn(C)c(=S)s2)n1`: the inhibition is 6% (inactive) (at 10 µM) and 20% under setting [1].
For the molecule `COc1ccc2c(c1)c1nc3ccccc3nc1n2CCCN1C(=O)c2ccccc2C1=O`, the inhibition is 49% (inactive) (at 10 µM) and 18% under setting [1].
Regarding `C/C(N)=C(/C#N)C(=O)CSc1nnnn1-c1ccc(C)cc1`, the inhibition is, setting by setting: (at 10 µM) 27% (inactive); under setting [1], 57%.
For `NC(=O)c1c(NC(=O)c2cccs2)sc2c1CCCCCC2`, the inhibition (at 10 µM) was 54% (inactive) and the inhibition under setting [1] was 42%.
With `Cc1cc(=O)oc2c(CN3CCC(C)CC3)c(O)c(Cl)cc12`, the inhibition was 20% (inactive) (at 10 µM) and 11% under setting [1].
The matching figures for `NS(=O)(=O)c1ccc2c(c1)C1C=CCC1C(C1CC=CCC1)N2` (centres undefined): 14% (inactive) and 2%.
In the case of `COc1ccc(N2C(=O)c3ccccc3NC2c2ccc(OC)c(COc3ccccn3)c2)cc1` (centres undefined), the inhibition (at 10 µM) was 40% (inactive) and the inhibition under setting [1] is 9%.
Consider `COc1ccc(OC)c(/C=N/c2oc(-c3ccco3)c(-c3ccco3)c2C#N)c1`, for which the inhibition is 31% (inactive) (at 10 µM) and 31% under setting [1].
Turning to `Cc1nn(-c2ccccc2)c(/N=C/c2ccc(O)cc2)c1-c1ccccc1`, the inhibition is, setting by setting: (at 10 µM) 78% (active); under setting [1], 44%.
For `Oc1ccc(C2=Nn3c(nnc3-c3ccco3)SC2)cc1O`, the inhibition was 32% (inactive) (at 10 µM) and 1% under setting [1].
As to `CC(=O)c1ccc2c(c1)C1C=CCC1C(c1ccc(S(=O)(=O)N3CCOCC3)cc1)N2` (centres undefined), the inhibition was 78% (active) (at 10 µM) and 17% under setting [1].
As for `CCOc1ccccc1C1C(C#N)=C(N)Nc2onc(-c3ccccc3)c21` (centres undefined), the inhibition was 5% (inactive) (at 10 µM) and 38% under setting [1].
Regarding `CCC1(C)NC(=O)N(CC(=O)Nc2sc3c(c2C(N)=O)CCC3)C1=O` (centres undefined), the inhibition was 58% (inactive) (at 10 µM) and 39% under setting [1].
For the molecule `O=C1CC(=O)N2N=C(c3ccc([N+](=O)[O-])cc3)SC2=N1`, the inhibition runs as follows: (at 10 µM) 45% (inactive); under setting [1], 19%.
Take `COc1ccc(-c2nn(-c3ccccc3)cc2/C=C2/SC(=S)N(Cc3ccco3)C2=O)c(C)c1`: the inhibition is, setting by setting: (at 10 µM) 57% (inactive); under setting [1], 23%.
For the molecule `Cc1ccc(-c2cc(C(=O)NCc3ccco3)c3ccccc3n2)o1`, the inhibition reads like this: (at 10 µM) 36% (inactive); under setting [1], 47%.
In the case of `CC(C)CN(C(=O)COC(=O)c1cc2c(s1)CCC2)C1CCS(=O)(=O)C1` (centres undefined), the inhibition by setting is: (at 10 µM) 25% (inactive); under setting [1], 28%.
As for `O=c1cc(CSc2nnc(-c3cccs3)n2Cc2ccccc2)nc2sc3ccccc3n12`, the inhibition runs as follows: (at 10 µM) 54% (inactive); under setting [1], 26%.
As for `CC(=O)Nc1ccc(N=Cc2nc(-c3ccc(C)cc3)oc2O)cc1`, the inhibition by setting is: (at 10 µM) 68% (inactive); under setting [1], 56%.

These data come from PubChem BioAssay AID1210 (NMMLSC, 2008).
